Measurements from PubChem BioAssay (NCATS).
Records with an inconclusive call do not appear. Where a call stands in place of a potency, no number is given. Values without a mark were called inactive. Active and inactive are the calls of the source. Calls come from the whole dose curve; as a rule, active = well fitted inhibition curve with a large enough effect; inconclusive = small, poorly fitted or top-dose-only effect; inactive = flat fitted curve, though single readings scatter.

Test system: Zika virus NS2B-NS3 protease
Experiment: Primary screen GU AMC qHTS for Zika virus inhibitors (AID 1347154); note: nearly all actives have a fitted effect of over 70% in size
Conditions: Zika NS2B-NS3 unlinked protease, AMC fluorogenic substrate; series mostly up to 54.1 µM
Outline: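 Fluorogenic AMC-substrate cleavage by noncovalent NS2B-NS3 protease complex (25 nM, pH 8.0 Tris buffer with Tween 20) followed for 15 minutes at room temperature (~20% conversion). Percent inhibition from ex340/em450 signal change, fitted by 4-parameter Hill equation.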

Row | Compound | Potency | activity change, negative = inhibition
1 | NS(=O)(=O)c1ccc(C(=O)O)cc1 | inactive | 
2 | CC(C)C[C@@H](N)C(=O)O | inactive | 
3 | Cc1ccsc1/C=C/C1=NCCCN1C | inactive | 
4 | Cn1cc(C(=O)[C@@H]2CCc3nc[nH]c3C2)c2ccccc21 | inactive | 
5 | CCOc1ccccc1O[C@H](c1ccccc1)[C@H]1CNCCO1 | inactive | 
6 | NC(N)=NCCN1CCCCCCC1 |  | -2.2% [at 0.59 µM]
7 | CCOC(=O)c1cccnc1 | inactive | 
8 | CCOC(=O)OC(C)OC(=O)[C@@H]1N2C(=O)[C@@H](NC(=O)[C@H](N)c3ccccc3)[C@H]2SC1(C)C (stereo partly drawn) | inactive | 
9 | Cc1cc(O)cc(C)c1Cl | inactive | 
10 | O=C(NCN1CCOCC1)c1cnccn1 | inactive | 
11 | CCOc1cc(NC(C)=O)ccc1C(=O)OC | inactive | 
12 | O=C(O)CCCc1ccccc1 | inactive | 
13 | CC(=O)N[C@@H](CC(C)C)C(=O)O | inactive | 
14 | Cc1ccc2c(c1)c1c3n2CCNC3CCC1 (stereo not drawn) | inactive | 
15 | CCC(C)(CN(C)C)OC(=O)c1ccccc1 (stereo not drawn) | inactive | 
16 | CCN[C@H]1CN(CCCOC)S(=O)(=O)c2sc(S(N)(=O)=O)cc21 | inactive | 
17 | CNc1c2c(nn1C)CCCC2 | inactive | 
18 | C[N+](C)(C)CC[N+]1(C)Cc2c(Cl)c(Cl)c(Cl)c(Cl)c2C1 | inactive | 
